Test results taken from PubChem BioAssay.

assay: COS7 lysate on small-molecule microarray, probe aHis, 635 nm (AID 1123); details: COS7 cell lysate, fluorescence, higher = more signal;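 note: z-score combines 667nm fluorescence intensity with signal-to-noise per printed compound spot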

Structure (SMILES)	composite z-score
COc1cc(CO)ccc1OC(C)=O	0.329
COc1ccc(C#Cc2ccc3c(c2)[C@]2(C(=O)N3)[C@H](c3ccc(O)cc3)N3[C@H](c4ccccc4)[C@H](c4ccccc4)OC(=O)[C@H]3[C@@H]2C(=O)N2CCCCCCC2)cc1	3.27
CN1C=C(C(=O)OCCS(C)(=O)=O)C(C(=O)OCCS(C)(=O)=O)=CC(CCCO)=CC1C1CC1 (stereo unspecified)	0.606
COCCOC(=O)N1C(=O)[C@@]2(c3cc(C#CCC(C(=O)OC)C(=O)OC)ccc31)[C@H](c1ccc(O)cc1)N1[C@H](c3ccccc3)[C@H](c3ccccc3)OC(=O)[C@H]1[C@@H]2C(N)=O	1.2
COc1ccc(NN2C(C(O)c3ccc(OC)c(OCc4ccccc4)c3)C=CC3C(=O)N(C4CCCCC4)C(=O)C32)cc1 (stereo unspecified)	2.52
CC(C)N1CC=CC23O[C@@H]4C=CCOC(=O)[C@@H]4[C@H]2C(=O)N(CCO)[C@@H]3C1=O (stereo partly specified)	1.29
O=C1c2ccccc2[C@@]2(Cc3ccccc3N(Cc3ccccc3)C2=O)[C@H](c2ccc(CO)cc2)N1C1CCCCC1	1.03
CO[C@H]1O[C@H](CO)[C@@H](OC(=O)Nc2ccc3c(c2)OCO3)[C@H](OC(=O)Nc2ccccc2)[C@H]1OC(=O)Nc1ccccc1	2.04
CC(C)C[C@@H]1NC(=O)[C@@H]2C[C@H](C(=O)NCCCCCC[N+](C)(C)C)[C@H](c3ccc(O)cc3)N2C1=O	1.58
N#Cc1ccc(NN2C(C(O)C3CCCCC3)C=CC3C(=O)N(c4ccccc4)C(=O)C32)cc1 (stereo unspecified)	2.62
O=c1oc(-c2ccccc2)nc2cc(Br)ccc12	0.704
